A selection: hits, their analogues and other compounds. The true share with any hit is near 21%.
NS1 function inh: inhibitors of influenza NS1 protein function; Potency, µM (series often up to 46.1 µM), for inactives: at the top dose activity, positive = more growth; hit rate 0.4% among 270,000; AID 2326; calls by dose curve; further: potency means the concentration at half of the fitted maximal effect; actives are rising curves; nearly all actives have a fitted effect of over 50% in size
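OD600 was taken as the measure of yeast growth restored by compound in an NS1-expressing S. cerevisiae strain. Cells had been washed out of glucose medium and diluted 1:100 into galactose -URA medium, pH 6.0.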
Cycloheximide cs: counter-screen hit for Shiga toxin inhibitors, cycloheximide; cell reporter, cycloheximide protein synthesis inhibition counterscreen; max response, %; hit rate 12% among 300,000; AID 2314; in the data active means max response mostly above about 13%, no sharp cut-off; inactive means mostly below about 14%; further: read at 38.3 µM for the half of the compounds with a filed dose; 0% is about no effect
Shiga toxin inh: inhibitors of Shiga toxin in Vero cells; inhibition, % at 38.7 µM; Vero cells, Shiga toxin protein synthesis inhibition reporter; hit rate 9.2% among 290,000; in the data active means inhibition mostly above about 28%, no sharp cut-off; inactive means mostly below about 43%; further: 0% is about no effect
Pf growth 48h: inhibits P. falciparum growth in the first generation, 48 h | AID 504832 | Potency, µM (doses to about 28.7 µM), for inactives: at the top dose activity change, negative = inhibition, usual class: inhibitors | hit rate 5.9% among 310,000 | P. falciparum luciferase growth in erythrocytes, 48 h; further: potency means the concentration at half of the fitted maximal effect; on the % scale 0 is the no-effect control and ±100 the full control effect
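Here the parasites carry a stable luciferase gene and grow inside erythrocytes in Albumax-based RPMI medium with compound for one erythrocytic cycle. Activity is scored as loss of luminescent signal.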
Sm TGR inh: S. mansoni TGR enzyme inhibition. hit rate 3% among 360,000. purified TGR, DTNB reduction, TNB absorbance 405 nm. Potency, µM (doses to about 114 µM), for the others: top-dose activity change, negative = inhibition, hits mostly inhibitors; further: potency means the concentration at half of the fitted maximal effect; on the % scale 0 is the no-effect control and ±100 the full control effect; nearly all actives have a fitted effect of over 60% in size
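TGR 20 nM + NADPH 100 uM (dispensed conc.), cpd preinc 15 min RT; start with NADPH (500 uM addition) then DTNB (15 mM addition). Kinetic TNB absorbance, 405 nm filter. Four-parameter Hill fit across titration.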
Pf growth 96h: inhibits malaria parasite growth, 96 h. P. falciparum luciferase reporter growth, 96 h. Potency, µM (highest dose often 28.7 µM), inactives show at the highest dose activity change, negative = inhibition, most hits filed as inhibitors. hit rate 6.9% among 320,000; further: potency means the concentration at half of the fitted maximal effect; on the % scale 0 is the no-effect control and ±100 the full control effect
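96 h incubation, 37 C, 5% CO2, of luciferase-reporter P. falciparum-infected RBCs (2% hematocrit, 0.05% parasitemia final) with test compounds; endpoint luminescence.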
* = called active by the depositor; ? = inconclusive; . = no result shown; + = active, no number. Unless noted, the call rests on the fitted dose curve; in most records, active means well fitted curve in the direction sought with a large enough effect; inconclusive means small, poorly fitted or top-dose-only effect, or another doubt; inactive means no such curve, though single readings can be large; an effect the other way counts as inactive or inconclusive.

SMILES	NS1 function inh	Cycloheximide cs	Shiga toxin inh	Pf growth 48h	Sm TGR inh	Pf growth 96h
Cc1cc2[nH]c(=O)c(=O)[nH]c2cc1S(=O)(=O)NC1CCC(C)CC1 (stereo not drawn)	10%	10	2	?	-15%	0%
C/C(CC(C)(C)C1CCCCC1)=N\NC(N)=S	-192%	-2	-13	.	0%	2.9µM*
COC(=O)C(C)Sc1ncnc2c1c(-c1ccccc1)cn2-c1ccc(F)cc1 (stereo not drawn)	.	.	.	.	3%	.
COC(=O)c1ccc(NC(=O)c2ccccc2CC[N+](=O)[O-])cc1	.	12	61	6%	-8%	22%
COC(=O)C1=C(c2ccc(F)cc2F)C[C@@H]2CC[C@H]1N2C(=O)NCCNC(C)=O	.	.	.	-9%	-1%	34%
O=C(NCCc1ccccc1)c1c2c(nc3ccccc13)C(=O)N(C1CCCCC1)C2	.	.	.	.	9%	.
COc1cc(OC)cc(C(=O)NCCNc2nc3cc(C)cc(C)c3cc2C#N)c1	9%	-2	.	?	0%	1%
CN(C)C(=O)Oc1ccc(OCc2n(C)c3ccccc3[n+]2C)cc1	8%	-2	-3	?	-8%	2.3µM*
O=C(COC(=O)CCS(=O)(=O)c1ccc(Cl)cc1)NCCc1ccc(Cl)cc1Cl	-23%	4	-6	7%	-2%	9%
COc1ccc(C(=O)Cc2ccc3c(c2)OCO3)c(O)c1	?	101*	+	265%	-1%	220%
Cc1ccnc(N2CCN(C(=O)CSc3nc4ccccc4nc3N3CCC(C)CC3)CC2)c1	.	21	21	?	1%	29%
CCOC(=O)c1c(C)oc2nc(C)nc(N3CCN(c4ccccc4F)CC3)c12	.	.	.	.	0%	.
C#CCOCCOCCOCCNc1nc(N2CCN(C(=O)C(Cc3ccc(O)cc3)n3cc(C(N)CC(C)C)nn3)CC2)nc(N2CCN(C(=O)C(Cc3cc4ccccc4[nH]3)n3cc(C(N)C(C)CC)nn3)CC2)n1 (stereo not drawn)	-4%	-4	-7	?	0%	?
Cc1ccc(-c2nc3ccc(Cl)cc3n2OC(=O)N(C)C)cc1	-4%	36	124*	?	9%	.
CCSCc1nnc(SCC(=O)Nc2ccc(F)cc2)n1CC	-2%	13	6	10%	18%	12µM*
Cc1cc(C(=O)OC(C(=O)Nc2cccc(C(F)(F)F)c2)c2ccccc2)c(C)o1 (stereo not drawn)	5%	8	-5	9.3µM*	-16%	5.2µM*
CCN1CCN(c2cc3c(nn2)Oc2ccccc2N3C)CC1	-2%	49*	52*	139%	-10%	14%
CCOc1ccc(CNC(=O)Cn2c(=O)c3cccn3c3ccc(F)cc32)cc1	.	.	.	.	-1%	.
CCOc1ccc(C(=O)Nc2nnc(NC(=S)Nc3ccccc3)s2)cc1	.	26*	70*	?	-5%	?
CCC(=O)c1c[nH]c(C(=O)NCc2ccccc2OC)c1	2%	-4	-11	-1%	1%	6%
O=C(Nc1cccc(S(=O)(=O)N2CCCCC2)c1)c1ccccc1NS(=O)(=O)c1ccc(F)cc1	6%	0	24	12µM*	-1%	8.3µM*
COc1ccc(-c2nn3c(-c4ccccc4C)nnc3c3ccccc23)cc1	.	.	.	.	8%	.
O=S(=O)(c1ccccc1)c1nc(-c2ccco2)oc1NCCN1CCOCC1	?	6	-15	.	?	30%
CN(C)C(=O)COC(=O)c1ccccc1Nc1ccc(SC(F)F)cc1	-27%	32*	89	67%	-5%	46%
COC(=O)C1=C(c2cccc(OCc3ccccc3)c2)C[C@@H]2CC[C@H]1N2C(=O)NCc1ccc(N(C)C)cc1	.	.	.	8.3µM*	-5%	?
SMILES	NS1 function inh	Cycloheximide cs	Shiga toxin inh	Pf growth 48h	Sm TGR inh	Pf growth 96h
COc1ccc(C2SCC(=O)N2c2nc3ccccc3s2)cc1 (stereo not drawn)	11%	42*	111*	35%	5%	317%
O=C(NCc1nnnn1-c1ccc(F)c(F)c1)c1ccc2c(c1)OCO2	.	.	.	10%	8%	30%
CCc1cc2c(=O)c(-c3ccc4c(c3)OCCO4)coc2cc1OC(=O)c1ccco1	0%	38*	93*	8%	-10%	.
Cc1nn2c(N3CCN(C(=O)c4ccco4)CC3)cc(C(C)(C)C)nc2c1-c1ccc(Cl)cc1	7%	2	33	?	8%	?
Cc1ccc(C2N=C(N)Nc3nc4ccccc4n32)cc1 (stereo not drawn)	.	1	2	-14%	13%	-9%
COc1ccc(NC(=O)C2CCN(S(=O)(=O)c3c(C)nn(C)c3C)CC2)cc1	-2%	-3	3	4%	9%	?
Cc1nc(N2CCN(c3ccccc3O)CC2)c2c(-c3ccccc3)csc2n1	8%	8	-10	13µM*	-8%	?
Cn1c2ccccc2c2c(C(=O)NCc3ccco3)cn(C3CCCCC3)c(=O)c21	8%	-3	-10	.	79µM*	?
COC(=O)c1cccc(NC(=O)c2ccccc2)c1	-43%	29*	50*	38%	14%	39%
Cc1ccc(OCCCCN2CCC(C)CC2)cc1	2%	6	22	-1%	14%	38%

From PubChem BioAssay
